As usually defined, the remaining activity is the signal under treatment as a percentage of the control signal.

A number with no mark means an inactive call. How the calls were made is not given here.

The subject of the assay is Aerobactin synthetase IucA (Klebsiella pneumoniae, hypervirulent). In words: biochemical IucA inhibition screen of LOPAC library by absorbance (AID 1346212).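 Further: 100% = no compound wells and 0% = no enzyme wells.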 The settings on record: IucA enzyme assay, absorbance (OD) readout; active compounds read low;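 tested at 8 µM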.
Take `Cn1cc(C(=O)OCC2CCN(CCNS(C)(=O)=O)CC2)c2ccccc21`: the remaining activity is 104%.

`O=C(NCCNCC(O)COc1ccc(O)cc1)N1CCOCC1` (configuration not stated): the remaining activity is 118%.

With `CNC(=O)[C@H]1O[C@@H](n2cnc3c(NCc4cccc(I)c4)ncnc32)[C@H](O)[C@@H]1O`, the remaining activity is 114%.

For `NC(N)=Nc1nc(CSCC/C(N)=N/S(N)(=O)=O)cs1`, the remaining activity was 102%.

In the case of `CCCCCCCCCCCCCCCCCC(=O)NCC(COP(=O)([O-])OCC[N+](C)(C)C)OCC` (configuration not stated), the remaining activity was 97.5%.

`S=C(Nc1ccccc1)Nc1nccs1`: the remaining activity was 125%.

As to `Nc1cc(=O)[nH]c(N)n1`, the remaining activity was 126%.

For the compound `CN1CCc2c(cc(O)c(O)c2Cl)C(c2cccc(Cl)c2)C1` (configuration not stated), the remaining activity is 96.8%.

As for `CN1[C@@H](CC(=O)c2ccccc2)CCC[C@H]1C[C@H](O)c1ccccc1`, the remaining activity was 115%.

For the compound `CC(C)(CO)Cc1cc(C(C)(C)C)c(O)c(C(C)(C)C)c1`, the remaining activity was 109%.

Regarding `O=C(O)/C=C1\CCCc2ccccc2C1O` (configuration not stated), the remaining activity is 119%.

For the compound `NC(N)=NCc1cccc(I)c1`, the remaining activity was 118%.

On to `NC1CCN(c2cccc(Cl)n2)CC1`, for which the remaining activity was 104%.

With `COc1ccccc1N1CCN(CCN(C(=O)C2CCCCC2)c2ccccn2)CC1`, the remaining activity is 119%.

Turning to `O=C(O)c1ccccc1Nc1cccc(OCc2ccc3ccccc3n2)c1`, the remaining activity is 125%.

On to `NS(=O)(=O)c1cccc2c1c([N+](=O)[O-])cc1nc(O)c(O)nc12`, for which the remaining activity was 106%.

Take `CN1CCc2cccc3c2[C@H]1Cc1ccc(O)c(O)c1-3`: the remaining activity is 107%.

Values taken from PubChem BioAssay.
